# This is a sample that favours compounds with a hit; in the whole collection about 4.1% have one here.
# hgDAF-12 ag: H. glycines DAF-12 receptor agonists, primary screen, cell-based, luminescence, HEK293, GAL4 fusion, UAS-luciferase | 1.8% of 370,000 active | Nuclear hormone receptor DAF-12 (Heterodera glycines), GAL4 fusion | activation, % at 6.8 µM | AID 687014, 2013 | HEK293 GAL4-hgDAF12 UAS-luciferase reporter, agonist luminescence; normalized to butyrate control;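 active means activation above a cutoff set at the mean of all screened compounds plus 3 SD, cut at about 10% in these data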;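 further: 0% = DMSO wells and 100% = sodium butyrate wells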
# DAX1 inh-1: DAX1 (NR0B1) inhibitors, primary screen, cell-based, HEK293, Gal4-DAX1, luciferase luminescence. Nuclear receptor subfamily 0 group B member 1 (Homo sapiens), P51843. HEK293 Gal4-DAX1 luciferase reporter. inhibition, % at 6.75 µM. 0.99% of 340,000 active. AID 504766, 2011;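 active means inhibition above the mean over all tested compounds plus 3 SD, cut at about 4.2% in these data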;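 further: 0% = DAX1-transfected cells with DMSO and 100% = empty-vector control cells with DMSO; inhibition shows as a rise in luminescence from relieved DAX1 repression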
# DAX1 inh-2: DAX1 (NR0B1) inhibitors on StAR promoter, primary screen, cell-based, luminescence, SF-1 (NR5A1), full-length DAX-1; HEK293T StAR-luciferase reporter, SF-1/DAX-1 repression relief; inhibition, % at 6.8 µM; 1.1% of 370,000 active;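 active means inhibition above the mean over all tested compounds plus 3 SD, cut at about 3.6% in these data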;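 further: 0% = DAX-1 cells with DMSO and 100% = cells lacking DAX-1 with DMSO; higher inhibition means more luminescence from relief of DAX-1 repression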
# hcDAF12 agonist: H. contortus DAF-12 nuclear receptor activators, primary screen, cell-based, luminescence, HEK293, lit1-tk-luc reporter. activation, % at 6.8 µM. AID 652067, 2013. 1.4% of 370,000 active. HEK293 hcDAF-12 lit1-tk-luc reporter; 0% DMSO, 100% Δ7-dafachronic acid;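 active means activation above the mean of all tested compounds plus 3 SD, cut at about 5.5% in these data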;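 further: 100% = response to 3 µM Δ7-dafachronic acid high control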
# ssDAF12 agonist: S. stercoralis DAF-12 nuclear receptor activators, primary screen, cell-based, luminescence, HEK293, GRIP1 co-expression, lit1-tk-luc | Nuclear hormone receptor DAF-12 (Strongyloides stercoralis) | HEK293 ssDAF-12/GRIP1 lit1-tk-luc reporter; % of 3 µM dafachronic acid response | activation, % at 6.8 µM | 1% of 370,000 active;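 active means activation above the mean over all tested compounds plus 3 SD, cut at about 0.9% in these data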;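 further: 0% = DMSO-only wells and 100% = 3 µM delta7-dafachronic acid wells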
# DAX1 inh confirm: DAX1 (NR0B1) inhibitors relieving SF-1 repression, confirmation, cell-based, luminescence, HEK293T, full-length DAX-1, SF-1 activated StAR promoter. shares compounds with DAX1 inh-2. HEK293T StAR-promoter luciferase reporter, SF-1/DAX-1 repression. inhibition, % at 6.8 µM. 87% of 2,400 active. AID 652134, 2013;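 active means inhibition above the average of every tested compound plus 3 SD, cut at about 3.8% in these data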;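 further: 0% = DAX-1 cells with DMSO and 100% = no DAX-1 control cells with DMSO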
# Target sequence (P51843 whole entry, looked up): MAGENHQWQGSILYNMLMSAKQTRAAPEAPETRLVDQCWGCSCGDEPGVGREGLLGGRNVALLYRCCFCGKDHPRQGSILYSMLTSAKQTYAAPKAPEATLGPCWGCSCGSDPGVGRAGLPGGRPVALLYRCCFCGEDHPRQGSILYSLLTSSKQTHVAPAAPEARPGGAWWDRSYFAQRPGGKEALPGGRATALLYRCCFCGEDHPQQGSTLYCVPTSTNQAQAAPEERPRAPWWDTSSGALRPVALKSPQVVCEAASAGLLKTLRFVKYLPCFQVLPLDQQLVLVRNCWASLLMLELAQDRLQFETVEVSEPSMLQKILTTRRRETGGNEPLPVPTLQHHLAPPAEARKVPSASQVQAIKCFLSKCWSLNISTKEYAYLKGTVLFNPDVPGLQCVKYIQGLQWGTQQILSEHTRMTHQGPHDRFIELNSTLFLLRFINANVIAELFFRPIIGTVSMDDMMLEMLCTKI
# SF1 AF2mut Luc: StAR reporter signal changes without DAX1, counter-screen for DAX1 inhibitor project, cell-based, luminescence, AF-2 mutant SF-1, transactivation. shares compounds with DAX1 inh-2. HEK293 StAR-luciferase, SF-1 AF2 mutant. inhibition, % at 6.8 µM. 78% of 2,400 active. AID 652136, 2013;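 active means inhibition above the mean of all tested compounds plus 3 SD, cut at about 3% in these data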;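 further: 0% = DAX-1 transfected cells with DMSO and 100% = cells without DAX-1 with DMSO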
# * marks the source's active call; other numbers are inactive results; nt = no result shown.
SMILES,hgDAF-12 ag,DAX1 inh-1,DAX1 inh-2,hcDAF12 agonist,ssDAF12 agonist,DAX1 inh confirm,SF1 AF2mut Luc
Cc1nc2ccc(NC(=O)COc3ccccc3C)cc2s1,1,1,0,-1,-1,nt,nt
O=C(COC(=O)/C=C/c1ccc(Cl)cc1)NC1CCCCCC1,0,0,4.8*,-2,-1,3,1
COc1cc2ccccc2cc1C(=O)Nc1cc(C)ccn1,12*,0,5.3*,6.4*,0,4.2*,2
CC(=O)Nc1cc2c(cc1Cl)-c1ccccc1C2,9,3,3,4,0,nt,nt
CCCCCN1CCCCC(NC(=O)CSc2ccccc2)C1=O (stereo not drawn),1,nt,0,-2,-1,nt,nt
CCCCOCCCNC(=O)C[C@H]1C[C@@]2(C(=O)OC)C(=C[C@H](C(C)C)O[C@@H]2C2CC2)N(Cc2cccc3ccccc23)C1=O,1,nt,0,-3,-1,nt,nt
Fc1ccc2nc(Nc3nc4c(F)cccc4s3)sc2c1,0,0,0,4,0,nt,nt
C[C@@H]1[C@H](O)[C@@H](C)/C=C/C=C/C=C/C=C/C=C/C=C/C=C/[C@H](OC2O[C@H](C)[C@@H](O)[C@H](N)[C@@H]2O)C[C@@H]2O[C@](O)(C[C@@H](O)C[C@@H](O)[C@H](O)CC[C@@H](O)C[C@@H](O)CC(=O)O[C@H]1C)C[C@H](O)[C@H]2C(=O)O (stereo partly drawn),7,nt,1,-1,-1,nt,nt
CC(c1ccccc1)n1cc(C(=O)NCCCN2CCCC2)nn1 (stereo not drawn),3,nt,1,1,-1,nt,nt
CN(C)C=Nc1ccc(Cn2cnc3nc4ccc(Cl)cc4cc3c2=O)cc1,2,nt,1,4,0,nt,nt
CCCc1c(C(=O)N/N=C/c2ccco2)nnn1-c1nonc1N,3,0,0,-1,-1,nt,nt
Cc1ccc(NC(=O)c2ccc3snnc3c2)cc1C,7,1,6.5*,3,0,9.4*,0
CN(C)c1cccc(C(=O)N/N=C/c2ccccc2F)c1,12*,-2,8.5*,4,0,8.7*,1
COc1ccc(C(=O)CSc2nnc(-c3ccc(C)cc3)o2)cc1,1,1,0,0,-1,nt,nt
CC(/C=N/NC(=O)c1ccccc1F)=C\c1ccccc1,12*,1,9.2*,4,0,9.9*,4.2*
COc1ccc(-c2coc3cc(O)ccc3c2=O)cc1,8,2,4.9*,5,0,11*,5.1*
C[C@@H]1CN([C@H](C)CO)C(=O)c2cc(NC(=O)Nc3ccc(F)cc3)ccc2O[C@H]1CN(C)C(=O)Nc1ccc(C(F)(F)F)cc1,nt,-1,nt,nt,nt,nt,nt
COc1cc(/C=C2\SC(=S)N(CCCCC(=O)O)C2=O)ccc1OS(=O)(=O)c1ccc(C)cc1,-4,1,5.9*,0,-1,6.2*,5.8*
CCOC(=O)NC1CCc2cc(OC)c(OC)c(OC)c2-c2ccc(SC)c(=O)cc21 (stereo not drawn),-6,0,5.0*,-1,-1,13*,-7
O=C(NC1=NCCS1)c1cccc(F)c1,4,nt,0,1,0,nt,nt
CCN=c1scc(-c2ccco2)n1/N=C/c1ccc(OC)c(O)c1,10,2,5.0*,3,0,15*,7.3*
COc1cccc(C2CC(c3ccccc3)Nc3ncnn32)c1 (stereo not drawn),2,0,0,2,-1,nt,nt
Cc1nc2ccc(NC(=O)c3ccc(Br)o3)cc2s1,5,2,6.2*,1,-2,14*,7.6*
Cc1ccc2nc(-c3ccc(F)cc3)c(Cc3cccc(F)c3)n2c1,11*,nt,4.8*,4,0,4.1*,4.6*
CN(C)c1ccc(C=Nc2ccccc2C(N)=O)cc1,10,-3,5.8*,10*,1.9*,19*,9.1*
SMILES,hgDAF-12 ag,DAX1 inh-1,DAX1 inh-2,hcDAF12 agonist,ssDAF12 agonist,DAX1 inh confirm,SF1 AF2mut Luc
O=C(/C=C/c1ccco1)Nc1ccccc1C(=O)O,13*,nt,4.6*,4,0,9.3*,5.7*
COc1ccc2nc(NC(=O)CSc3nnc(N)s3)sc2c1,-1,-1,1,0,-1,nt,nt
O=[N+]([O-])c1nn(-c2ccc3c(c2)OCCO3)n(O)c1=NCc1ccccc1Cl,7,2,2,1,0,nt,nt
COc1cc2c(cc1OC)CN(C1CCCN(Cc3cccc(C(C)=O)c3)C1)CC2 (stereo not drawn),0,0,0,0,-1,nt,nt
CC1CCCCN1C(=O)c1ccc(CNC(=O)c2cccc(Br)c2)cc1 (stereo not drawn),1,nt,-1,-2,0,nt,nt
O=C(NC1CCCC1)c1cc2cc(Br)ccc2o1,10,2,7.0*,2,-1,7.8*,4.1*
Cc1ccc(NC(=O)C/C(N)=N/OC(=O)Nc2cccc(C)c2)cc1,3,0,5.0*,2,-1,2,1
COC(=O)[C@]12CCCCC=C1N(CCc1ccc(OC)c(OC)c1)C(=O)[C@H](CC(=O)NCc1cccc3ccccc13)C2,0,nt,4.6*,-1,-1,3,6.3*
COC(=O)c1c(-c2cccnc2)csc1NC(=O)c1ccc2c(c1)OCO2,6,1,8.2*,3,0,12*,6.8*
COc1ccc(CCNC(=O)COc2ccc3c(C)cc(=O)oc3c2)cc1,4,-1,0,1,-1,nt,nt
CC(C)N1CCC(=NNC(=O)c2ccccc2[N+](=O)[O-])CC1,0,1,0,-1,-1,nt,nt
Nc1cccc2c1C(=O)N(c1ccccc1)C2=O,4,3,0,1,-1,nt,nt
COc1ccc(C2c3ccc4ccccc4c3Oc3ncn(CCO)c(=N)c32)cc1OC (stereo not drawn),nt,2,nt,nt,nt,nt,nt
CCCCc1ccc(NC(=O)CC(C)=O)cc1,1,1,0,0,-2,nt,nt
Cc1ccc2nc(-c3ccccn3)c(N)n2c1,11*,nt,5.4*,5,1,15*,6.8*
O=C(Nc1ccc(CSc2ccccc2)cc1)c1ccco1,13*,2,5.5*,3,0,8.4*,5.5*
CCCN1CCC(NC(=O)Nc2ccc([N+](=O)[O-])cc2)CC1,1,0,1,1,-1,nt,nt

# High-throughput results from PubChem.
